# “And” between values parts separate entries of the source, which are not always exact repeats. Equal entries are not always repeated. The source holds several records for some structures; these can differ, active in one and inactive in another. The source made the active and inactive calls. Rule for the calls: active = hit-call score of the fitted dose curve at least 0.9, where 1 is the maximum; inactive = score below 0.9.
# Read-out: DNA damage-inducible transcript 3 (DDIT3), DDIT3 (gene 1649)
# Assay: LTEA_HepaRG_DDIT3: Life Technologies and Expression Analysis (LTEA) Assay for DNA damage-inducible transcript 3 (DDIT3) using HepaRG (AID 2283488)
# Details: mRNA level, 48 h; actives raise or lower the signal
# Procedure: LTEA_HepaRG is a cell based, multiplexed-readout assay that uses HepaRG, a human liver cell line, with measurements taken at 48 hours after chemical dosing on a 96-well plate.LTEA_HepaRG_DDIT3 is one of 102 assay component(s) measured in the LTEA HepaRG cell culture assay. It is a marker of Oxidative Stress.Data from the assay component LTEA_HepaRG_DDIT3 was analyzed into 1 endpoint. This assay endpoint, LTEA_HepaRG_DDIT3, was analyzed with bidirectional fitting relative to DMSO as the negative control and baseline of activity. Using a type of inducible reporter, measures of mRNA induction for gain or loss-of-signal activity can be used to understand regulation of transcription factor activity. To generalize the intended target to other relatable targets, this assay endpoint is annotated to the dna binding intended target family, where the subfamily is basic leucine zipper.
# A total of 1060 chemcials from the ToxCast library were tested in eight-point concentration-response experiments. Cell culture and cytotoxicity assays were conducted at Thermo Fisher Scientific's Custom Services facility (Madison, WI). A single lot of human HepaRG cells (Thermo Fisher Scientific, Frederick, MD) was used for the cell culture experiments. 96-well format collagen type I coated plates of human HepaRG cells were prepared using established methods. Briefly, cryopreserved HepaRG cells were thawed, plated at a density of approximately 100,000 cells/well in HepaRG Thaw, Plate, and General Purpose media (HPRG770, Thermo Fisher Scientific), and incubated for 48 hours. 0.5% DMSO was selected as vehicle control to balance the requisite need of DMSO in HepaRG cultures to maintain differentiation (for example, baseline metabolism, proportions of hepatocytes vs. cholangiocytes), while enabling further hepatic receptor pathway activation (for example, PXR and CAR) in response to chemical exposure. 48 hours after plating, the culture medium was replaced with HepaRG Serum-Free Incudtion Media. Cells were exposed to each test chemical in duplicate and maintained in CO2 incubators for another 48 hours. Chemical plates were thawed to room temperature and 200x concentrations of treatment groups were prepared. 8-point conentration-reponse curves were made with the highest exposure at 100 uM, followed by half-log dilutions, all in 0.5% DMSO. Each test plate contained variouse controls, induction positive controls (1mM phenobarbital), cytotoxicity positive controls ([…] aflatoxin B1), vehicle controls (0.5% DMSO), and total lysis controls (0.5% DMSO). Cell morphology images were taken using an Essen IncuCyte FLR automated microscope, with six 96-well plates imaged in about 24 minutes. Images were captured and exported and JPEG files. Spent culture media was transfered to black-well plates for the LDH assay, and remaining media was sorted at -80 C for later use. Cells were treated with RLT buffer and frozen until shipped for gene expression analysis. Total RNA was isolated from the cell suspension in 75 uL of Buffer RLT (Qiagen, Germantown, MD 20874) by Quintiles/Expression Analysis (Durham, NC) using a custom isolation procedure. Total RNA from each plate well was transferred to a preamplification plate. Fluidigm's 96.96 Dynamic ArrayTM (Fluidigm, Amsterdam, the Netherlands) technology was used for gene expression analyses by quantitative reverse transcription polymerase chain reaction (qRT-PCR, performed by Quintiles/Expression Analysis, Durham, NC)89. Standard TaqManTM Assays (Applied Biosystems/ThermoFisher Scientific, Foster City, CA) were used to assess the expression of 93 genes selected based on their selectivity and sensitivity to important hepatic receptors known to be modulated by environmental chemicals; importance in human hepatocyte functionality; and hepatotoxicity. […]
SMILES,AC50,outcome
Cc1ccc(-c2c(Cl)nc(C#N)n2S(=O)(=O)N(C)C)cc1,21.7 µM (active),
CN(C)C(=S)SSC(=S)N(C)C,,inactive
N#Cc1nn(-c2c(Cl)cc(C(F)(F)F)cc2Cl)c(N)c1S(=O)C(F)(F)F (stereo not given),30.2 µM (active),
Oc1ccccc1-c1ccccc1,,inactive
CCOP(=S)(OCC)SCn1c(=O)oc2cc(Cl)ccc21,,inactive
CCCN(CCC)c1c([N+](=O)[O-])cc(S(N)(=O)=O)cc1[N+](=O)[O-],93.7 µM (active) and 67.7 µM (active),inactive
C=CC1(C)OC(=O)N(c2cc(Cl)cc(Cl)c2)C1=O (stereo not given),,inactive
CCCCNC(=O)n1c(NC(=O)OC)nc2ccccc21,,inactive
Cc1c(F)c(F)c(COC(=O)C2C(/C=C(\Cl)C(F)(F)F)C2(C)C)c(F)c1F (stereo not given),,inactive
CCCC1COC(Cn2cncn2)(c2ccc(Cl)cc2Cl)O1 (stereo not given),30.7 µM (active),
C#CCOS(=O)OC1CCCCC1Oc1ccc(C(C)(C)C)cc1 (stereo not given),15.2 µM (active),
CO/C=C(/C(=O)OC)c1ccccc1Oc1cc(Oc2ccccc2C#N)ncn1,77.9 µM (active) and 94.2 µM (active) and 77.2 µM (active),
O=C(O)COc1nc(Cl)c(Cl)cc1Cl,,inactive
CCCCOC(=O)c1ccccc1C(=O)OCCCC,,inactive
CCON=C(CC)C1=C(O)CC(c2c(C)cc(C)cc2C)CC1=O (stereo not given),,inactive
CCOC(=O)CC(SP(=S)(OC)OC)C(=O)OCC (stereo not given),,inactive
CCNc1nc(Cl)nc(NCC)n1,,inactive
COC(=O)N(OC)c1ccccc1COc1ccn(-c2ccc(Cl)cc2)n1,60.9 µM (active),
CON(C)C(=O)Nc1ccc(Cl)c(Cl)c1,,inactive
CC1COC(Cn2cncn2)(c2ccc(Oc3ccc(Cl)cc3)cc2Cl)O1 (stereo not given),12 µM (active),

SMILES,AC50,outcome
COc1cnc(OC)n2nc(NS(=O)(=O)c3c(OCC(F)F)cccc3C(F)(F)F)nc12,,inactive
C=CCC1=C(C)C(OC(=O)C2C(C=C(C)C)C2(C)C)CC1=O (stereo not given),,inactive
O=C(O)c1nc(Cl)ccc1Cl,,inactive
COc1ccc(C(c2ccc(OC)cc2)C(Cl)(Cl)Cl)cc1,75 µM (active),
Fc1ccc(Oc2ccnc3cc(Cl)cc(Cl)c23)cc1,65.1 µM (active),
CC(Oc1ccc(Cl)cc1Cl)C(=O)O (stereo not given),,inactive
Cc1cc(Cl)ccc1OCC(=O)O,,inactive
CC(C)C1(C)N=C(c2nc3ccccc3cc2C(=O)O)NC1=O (stereo not given),,inactive
CCCCNC(=O)OCC#CI,,inactive
COC(=O)C=C(C)OP(=O)(OC)OC,,inactive
CC1=C(C(=O)Nc2ccccc2)SCCO1,,inactive
CC(C)Oc1cc(-n2nc(C(C)(C)C)oc2=O)c(Cl)cc1Cl,77.7 µM (active),
C=CCC1=C(C)[C@@H](OC(=O)[C@@H]2[C@@H](C=C(C)C)C2(C)C)CC1=O,,inactive
CCOc1cc(Oc2ccc(C(F)(F)F)cc2Cl)ccc1[N+](=O)[O-],78 µM (active),
COc1nc(NC(C)C)nc(NC(C)C)n1,,inactive
CNC(=O)ON=CC(C)(C)SC,,inactive
COC(=O)c1ccccc1C(=O)OC,,inactive
CCNc1nc(Cl)nc(NC(C)C)n1,,inactive
CNC(=S)S,,inactive

# From PubChem BioAssay (EPA / NIEHS)
